CHRM1 agonist – human M1 muscarinic receptor agonism; 360,000 compounds, 0.33% hits; activation, % at 3 µM; CHO-K1 hM1, Fluo-8 calcium fluorescence, agonist mode; 0% DMSO, 100% acetylcholine EC100;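 active = activation above the run's mean compound activation plus 3 SD, cut at about 16% in these data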;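 note: peak over basal fluorescence ratio within a 140 s kinetic read after compound addition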
Target sequence (P11229 whole entry, looked up): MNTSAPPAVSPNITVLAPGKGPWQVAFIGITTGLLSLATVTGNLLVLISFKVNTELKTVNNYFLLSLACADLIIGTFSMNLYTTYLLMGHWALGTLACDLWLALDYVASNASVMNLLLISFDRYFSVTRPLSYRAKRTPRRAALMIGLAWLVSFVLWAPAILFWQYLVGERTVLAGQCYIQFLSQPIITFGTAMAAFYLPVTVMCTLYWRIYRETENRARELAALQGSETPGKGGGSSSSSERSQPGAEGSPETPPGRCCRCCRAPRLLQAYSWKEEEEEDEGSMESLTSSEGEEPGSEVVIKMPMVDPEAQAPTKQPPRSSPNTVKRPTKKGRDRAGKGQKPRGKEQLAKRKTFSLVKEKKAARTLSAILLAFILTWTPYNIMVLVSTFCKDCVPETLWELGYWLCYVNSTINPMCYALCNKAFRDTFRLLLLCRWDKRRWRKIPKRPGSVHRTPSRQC
CHO-K1 Ca ag – M1 agonist counterscreen hit in parental CHO-K1 cells; Fluo-8 calcium fluorescence; scaled to maximal ATP response, vehicle zero; 360,000 compounds, 0.48% hits; activation, % at 3 µM; in the data active = activation above about 15%;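 note: untransfected CHO-K1 host cells lacking M1 receptor as counterscreen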
M1 PAM parental – nonselective activator or artifact in parental CHO-K1 calcium assay; 360,000 compounds, 0.02% hits; activation, % at 3 µM; ATP EC20, Fluo-8 calcium fluorescence; 0% at ATP EC20, 100% at ATP max; AID 602247;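 active = activation above the run cutoff, the mean activation of all test compounds plus 3 SD, cut at about 40% in these data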;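 note: peak over basal fluorescence ratio in a 140 s read after ATP addition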
M1 antag – antagonists of human M1 muscarinic receptor; 360,000 compounds, 1.3% hits; AID 588852; CHO-K1 hM1, Fluo-8 calcium fluorescence, ACh EC80 antagonist; P11229; inhibition, % at 3 µM;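 active = percent inhibition above its own plate's cutoff, namely the mean of that plate's compound wells plus 3 SD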;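 note: peak over basal fluorescence ratio during 140 s after agonist addition; 0% = ACh EC80 plus DMSO and 100% = DMSO alone without agonist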
CHO-K1 Ca antag – nonselective inhibitor or artifact in parental CHO-K1 cells; ATP-induced calcium, Fluo-8 fluorescence; inhibition, % at 3 µM; 360,000 compounds, 0.6% hits;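 active = inhibition above a per-plate cutoff, the plate's mean sample inhibition plus 3 SD, cut at about 24% in these data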;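 note: 0% = DMSO plus EC80 ATP and 100% = DMSO alone without ATP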
M1 PAM – positive allosteric modulators of human M1 muscarinic receptor | P11229 | CHO-K1 hM1, Fluo-8 calcium fluorescence, ACh EC20; 0% = ACh EC20, 100% = maximal ACh | activation, % at 3 µM | 360,000 compounds, 0.088% hits | AID 588819; in the data active = activation above about 19%, passing the limit was not always enough
Active calls of the source: *. Rows were chosen to be rich in hits. Some 2.3% of all compounds tested hit in one or more screens of this group.

SMILES | CHRM1 agonist | CHO-K1 Ca ag | M1 PAM parental | M1 antag | CHO-K1 Ca antag | M1 PAM
COc1ccc(C(C(=O)NCc2ccccc2)N(Cc2ccco2)C(=O)c2snc(C(N)=O)c2N)cc1OC (stereo not drawn) | 0 | 8 | 3 | 16 | 14 | -9
CCN(CC)c1c(C)nc2ccc(C(=O)N3CCN(C(=O)c4ccco4)CC3)cn12 | -8 | 0 | 12 | -4 | -4 | 3
O=C(Nc1cccnc1)c1cc2cc(Br)ccc2o1 | -2 | 2 | 16 | 60* | -12 | -4
Cc1ccc(CN2C(=O)CSc3ccc(C(=O)NCCN4CCOCC4)cc32)cc1 | -5 | 0 | -1 | -8 | 3 | 5
CC(C)c1ccc(CN2CCC(n3nccc3NC(=O)C3CCCC3)CC2)cc1 | 12 | 10 | 28 | -15 | -14 | 4
O=C(COc1ccc(Nc2ccccc2)cc1)Nc1ccncc1 | 3 | 15* | -18 | 23 | 9 | -9
CCN1/C(=c2/s/c(=C3/C(=O)N(c4ccccc4)N=C3C)n(CC)c2=O)C=Cc2ccccc21 | -4 | 6 | -13 | -10 | 6 | 5
CN(C)c1ccc2nc3c(=O)[nH]c(=O)nc-3n(CC(O)C(O)C(O)CO)c2c1 (stereo not drawn) | 18* | 10 | -9 | 15 | -2 | -5
CC(C)c1ccc2[nH]c3nc(SCC(=O)N4CCOCC4)nnc3c2c1 | -5 | 4 | 12 | -4 | -16 | 6
N/C(=N/OC(=O)c1ccc(Cl)cc1)c1ncc([N+](=O)[O-])s1 | 2 | 0 | -25 | -27 | 29* | 20
CCn1c(=O)c(C(=O)NNC(=O)c2cccc(Cl)c2)c(O)c2ccccc21 | 21* | 22* | -3 | 23 | 3 | -13
CCCCCCCCCn1c2c(c(=N)c3c1CCC3)CCCC2 | -1 | 12 | -2 | 49* | 38* | -25
N#CCSc1nnc(-c2sc3ccccc3c2Cl)o1 | -6 | 2 | 25 | -10 | -9 | 5
CCOc1ccc(-c2cc(C(=O)N/N=C/c3cccnc3)c3ccccc3n2)cc1 | 7 | 24* | -1 | -5 | 13 | -4
Cc1ccc(S(=O)(=O)N2CCN(C(=O)CCc3c[nH]c4ccccc34)CC2)c(C)c1 | -1 | 1 | 19 | -9 | -21 | 8
COc1ccc(C#Cc2ccc3c(c2)O[C@@H](CN(C)C(=O)Nc2cccc(OC)c2)[C@H](C)CN([C@@H](C)CO)S3(=O)=O)cc1 | -3 | 1 | -6 | 4 | 13 | -12
O=C1CC(c2cccnc2)c2cc3c(cc2N1)OCCO3 (stereo not drawn) | -1 | 0 | -6 | 39* | 11 | -9
O=C(C1CCN(c2ncnc3c2nc2n3CCCCC2)CC1)N1CCN(c2ccc(F)cc2)CC1 | 30* | 4 | 12 | -1 | -8 | -7
COc1ccccc1NS(=O)(=O)c1cn(C)cn1 | -2 | 0 | 6 | -2 | -11 | 3
CC(=O)Nc1ccc(N(C(=O)c2ccco2)C(C(=O)NC2CCCC2)c2ccncc2)cc1 (stereo not drawn) | -5 | 1 | -1 | -3 | -14 | 2
Cc1ccccc1OCC(=O)Nc1ccccc1N1CCC(C)CC1 | -2 | -1 | 10 | 0 | -12 | 1
Cc1cc(NC(=O)COc2ccc(Cl)cc2Cl)n(-c2ccccc2)n1 | -3 | 1 | -3 | 0 | 10 | -1
COc1cccc(CN2CC(C(=O)NCCN3CCOCC3)CCC2=O)c1 (stereo not drawn) | -4 | 2 | 10 | -12 | -11 | 7
CCn1c(CCC(=O)O)nc2cc(S(=O)(=O)N(C)C)ccc21 | -7 | 0 | -15 | -5 | 30* | 4
CCOC(=O)C1CCN(C(=O)/C(=C/c2ccccc2)NC(=O)c2ccccc2)CC1 | -4 | 16* | 12 | -10 | -8 | 1
SMILES | CHRM1 agonist | CHO-K1 Ca ag | M1 PAM parental | M1 antag | CHO-K1 Ca antag | M1 PAM
CC1CCN(CCOc2ccc(C(=O)c3ccccc3)cc2)CC1 | -9 | 1 | 15 | 64* | -7 | -29
Cc1cc(C)c[n+](CC(=O)c2ccc(NC(=O)c3ccccc3)cc2)c1 | -5 | 0 | 7 | -5 | -13 | 6
Cc1ccc(CCNC(=O)C2CCN(S(=O)(=O)N3CCOCC3)CC2)cc1 | 1 | 0 | 6 | 0 | 0 | 9
CCOC(=O)c1c(C)nsc1NC(=O)C1CCCCC1 | -1 | -1 | 3 | -19 | -1 | 10
c1ccc(CCNc2ncnc3ccccc23)cc1 | -4 | 10 | -3 | 24 | 32* | -12
COc1ccc(CN2CCN(Cc3cccc(Oc4ccccc4)c3)CC2)c(OC)c1OC | -5 | 10 | -6 | 44* | 9 | -26
CC(C)C(NC(=O)c1ccccc1NC(=O)C(C)(C)C)C(=O)N1CCOCC1 (stereo not drawn) | -3 | 0 | -7 | 19 | 1 | -6
CN(C)c1nc(N)c(C#N)c(C#N)c1C#N | 1 | 2 | 19 | -7 | -12 | 7
COc1ccc(C(=O)N[C@H](C(=O)Nc2cccc(S(=O)(=O)N3CCOCC3)c2)C(C)C)cc1 | -1 | 0 | 5 | -19 | -8 | 17
CN(C)CCCC1(O)c2ccccc2C=Cc2ccccc21 | -5 | 0 | -4 | 73* | 10 | -22
Cn1c(=O)c([N+](=O)[O-])c(NCCCn2ccnc2)c2ccccc21 | 1 | 15* | 13 | -4 | 0 | 4
CCOC(=O)COc1nc(-c2ccc(Cl)cc2)cc(-c2ccco2)c1C#N | 2 | 12 | 10 | -3 | 3 | 8
CC1CCCCN1CC(=O)Nc1ccc(N2CCCCCC2)cc1 (stereo not drawn) | -15 | 0 | 20 | 7 | -15 | -27
CC(C(=O)NCC1(c2ccccc2)CCCC1)N1CCCC1 (stereo not drawn) | -9 | 1 | 0 | 97* | 3 | -22
OC1(c2ccc(Cl)cc2)CCN(Cc2c[nH]c3ccccc23)CC1 | 22* | 3 | 13 | -17 | -5 | -10
CC1(c2ccc(OC(F)F)cc2)NC(=O)N(CC(=O)c2ccc3c(c2)OCO3)C1=O (stereo not drawn) | 43* | 36* | -16 | 1 | 0 | -10
O=[N+]([O-])c1ccc(Sc2ccccn2)nc1 | -3 | 0 | 9 | 9 | -8 | -2
O=C(NCc1ccccn1)c1ccccc1OCc1ccc(F)cc1 | 2 | 0 | -21 | -3 | 19 | 3
COC(=O)c1cc(S(=O)(=O)N2CCN(c3cccc(C)c3C)CC2)c[nH]1 | 0 | 8 | -3 | 34* | 13 | -21
CC[C@@H](C)[C@@H]1CN([C@@H](C)CN2CCC[C@H]2CN2C(N)=NC[C@@H]2Cc2ccccc2)C(=N)N1CCc1ccc(Cl)c(Cl)c1 | -8 | 2 | 14 | 49* | -9 | -32
